For 5 compounds, composite z-score and z-score results are on record in PubChem BioAssay.

In assay [1] the test system is Plasmodium falciparum Sir2 (PF13_0152, Sir2A). The assay can be described thus: Plasmodium falciparum Sir2A binding compounds – biochemical, small-molecule microarray, 635 nm fluorescence, primary screen (AID 1098).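 Note: score merges spot fluorescence intensity with its signal-to-noise ratio.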 As to conditions: fluorescence 635 nm, higher = more signal.
Assay [2] in a line: probe aDKK1 binding to arrayed compounds – biochemical, biotinylated probe, 635/667 nm fluorescence, primary screen (AID 1099).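 Note: score merges 667nm spot fluorescence with signal to noise across triplicate slides.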 The note with it: small-molecule microarray, higher = more signal.
A short description of assay [3]: probe aCHRDL2 binding to arrayed compounds – biochemical, biotinylated probe, 635/667 nm fluorescence, primary screen (AID 1100). As to conditions: small-molecule microarray, higher = more signal.
A short description of assay [4]: change in splice reporter luminescence, either direction, cell-based, HEK293, spliceosome inhibition project, primary screen (AID 1101).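 Note: HEK293 cells carrying a splicing-competent luciferase reporter gene; test concentration not given here.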 The note with it: HEK293 splicing luciferase reporter, 24 h, higher = more signal, called active from +8 up or from −8 down. (A reporter such as luciferase makes a cellular process visible.)
Assay [5] concerns the target Fibroblast growth factor 10 (Homo sapiens) (UniProt O15520). As to the kind of experiment: compounds binding fibroblast growth factor 10 – biochemical, small-molecule microarray, 635 nm fluorescence, primary screen (AID 1102). As to conditions: FGF10 binding, fluorescence 635 nm, higher = more signal.
Assay [6] concerns glycogen synthase kinase-3 (GSK3A per assay name; protocol says GSK3B). The assay can be described thus: compounds binding glycogen synthase kinase-3 – biochemical, small-molecule microarray, 635 nm fluorescence, GSK3A, primary screen (AID 1103). Note: the record names both GSK3A and GSK3B. As to conditions: fluorescence 635 nm, higher = more signal.
For assay [7], the target named is Epidermal growth factor receptor (Homo sapiens) (UniProt P00533). As to the kind of experiment: compounds binding epidermal growth factor receptor – biochemical, small-molecule microarray, 635 nm fluorescence, primary screen (AID 1104).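 Note: score merges 667 nm emission intensity with spot signal to noise over triplicate slides.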 The note with it: EGFR binding, higher = more signal.
Assay [8] addresses Follistatin-related protein 3 (Homo sapiens) (UniProt O95633). The assay can be described thus: compounds binding follistatin-related protein 3 – biochemical, small-molecule microarray, 635 nm fluorescence, primary screen (AID 1105).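 Note: score merges emission near 667 nm and signal to noise per printed spot across three slides.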 The note with it: FSTL3 binding, higher = more signal.
In assay [9] the target is Dickkopf-related protein 1 (Homo sapiens) (UniProt O94907). As to the kind of experiment: small molecules binding DKK1 protein – biochemical, small-molecule microarray, 635 nm fluorescence scan, primary screen (AID 1106).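 Note: score merges emission near 667 nm with signal to noise over three replicate slides.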 The note with it: higher = more signal.
Assay [10] deals with Inhibin beta A chain (activin A). The assay can be described thus: small molecules binding activin A – biochemical, small-molecule microarray, 635 nm fluorescence scan, primary screen (AID 1107).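 Note: mouse activin A protein probed at 4.33 µg/mL on printed slides; score merges bound-protein fluorescence near 667 nm with spot signal-to-noise.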 As to conditions: INHBA, higher = more signal.
Assay [11] relates to Human papillomavirus type 1a protein E7 (residues 44-93). As to the kind of experiment: small molecules binding HPV E7 44-93 – biochemical, small-molecule microarray, residues 44-93, 635 nm fluorescence, primary screen (AID 1108).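 Note: E7 fragment applied at 1 µg/mL in TBST for 1 h at 4 C; score combines spot fluorescence with its signal to noise ratio.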 The note with it: fluorescence 635 nm, higher = more signal.
The nature of assay [12]: hepatitis C replication reporter changes, two-sided – Huh7 cells, luciferase reporter, HCV replication inhibitor project, primary screen (AID 1109).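 Note: huh7 hepatoma cells harbouring a luciferase neomycin HCV replicon reporter; luciferase luminescence as measure of HCV replicon replication; test concentration not given here.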 As to conditions: Huh7 HCV replicon luciferase reporter, 48 h; higher = more signal.
The target of assay [13] is Left-right determination factor 2 (Homo sapiens) (UniProt O00292). The assay can be described thus: small molecules binding LEFTY2 protein – biochemical, small-molecule microarray, 635 nm fluorescence scan, primary screen (AID 1110). As to conditions: higher = more signal.
For assay [14], the target named is Calmodulin-1 (Homo sapiens) (UniProt P0DP23). The assay can be described thus: small molecules binding calmodulin-1 with EGTA – biochemical, small-molecule microarray, Cy5-labelled CALM1, profiling panel (AID 1111).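 Note: labelled calmodulin applied in Tris saline Tween buffer holding calcium plus EGTA and DTT.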 As to conditions: Cy5-CALM1 binding fluorescence, higher = more signal.
Assay [15] has the same target. As to the kind of experiment: small molecules binding Ca-loaded calmodulin-1 – biochemical, small-molecule microarray, Cy5-labelled CALM1, plus calcium, artefact control for SMM control-protein annotation, profiling panel (AID 1112).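 Note: score merges spot fluorescence with signal to noise from triplicate slides.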 The note with it: Cy5-CALM1 binding fluorescence, higher = more signal.
Assay [16] is described as follows: probe aWnt5a binding to arrayed compounds – biochemical, biotinylated probe, 635/667 nm fluorescence, primary screen (AID 1113).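 Note: score merges 667 nm fluorescence intensity with signal-to-noise per printed feature.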 As to conditions: small-molecule microarray, higher = more signal.
Assay [17] is described as follows: probe aShh binding to arrayed compounds – biochemical, biotinylated probe, 635/667 nm fluorescence, primary screen (AID 1114).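 Note: probe is biotin-labelled aShh protein from a stem cell growth factor screen; measures binding of labelled protein to compounds printed on the slide; score merges feature fluorescence at 667 nm with signal-to-noise.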 As to conditions: small-molecule microarray, higher = more signal.
Assay [18] is described as follows: probe aNog binding to arrayed compounds – biochemical, biotinylated probe, 635/667 nm fluorescence, primary screen (AID 1115).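 Note: probe is biotinylated aNog protein used at 0.15 µg/mL for 1 h at 4 C; z-score combines 667 nm fluorescence of each spot with its signal to noise.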 The note with it: small-molecule microarray, higher = more signal.
Assay [19] has as its target Torsin-1A-interacting protein 1 (Homo sapiens) (UniProt Q5JTV8). As to the kind of experiment: compound microarray binding of lysate hLAP1 – cell lysate, small-molecule microarray, COS7 lysate, 635/667 nm fluorescence, primary screen (AID 1116). The note with it: 635 nm fluorescence, higher = more signal.
The target of assay [20] is Alpha-bungarotoxin (Bungarus multicinctus) (UniProt P60615). As to the kind of experiment: compounds binding labelled alpha-BTX control protein – biochemical, small-molecule microarray, Alexa647 label, 635/667 nm fluorescence, artefact control for SMM control protein annotation, profiling panel (AID 1117). The note with it: alpha-BTX-A647 binding fluorescence, higher = more signal.

Calls of active or inactive are those of the source.

Sequence of Dickkopf-related protein 1 (Homo sapiens) (O94907 whole entry, looked up): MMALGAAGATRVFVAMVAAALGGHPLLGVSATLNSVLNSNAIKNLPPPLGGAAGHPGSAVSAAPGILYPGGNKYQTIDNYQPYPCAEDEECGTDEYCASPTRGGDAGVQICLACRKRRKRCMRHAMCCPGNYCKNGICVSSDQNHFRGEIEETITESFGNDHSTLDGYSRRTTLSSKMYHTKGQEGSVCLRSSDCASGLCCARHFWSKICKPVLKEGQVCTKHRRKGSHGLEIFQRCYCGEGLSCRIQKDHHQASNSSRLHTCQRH
Sequence of Torsin-1A-interacting protein 1 (Homo sapiens) (Q5JTV8 whole entry, looked up): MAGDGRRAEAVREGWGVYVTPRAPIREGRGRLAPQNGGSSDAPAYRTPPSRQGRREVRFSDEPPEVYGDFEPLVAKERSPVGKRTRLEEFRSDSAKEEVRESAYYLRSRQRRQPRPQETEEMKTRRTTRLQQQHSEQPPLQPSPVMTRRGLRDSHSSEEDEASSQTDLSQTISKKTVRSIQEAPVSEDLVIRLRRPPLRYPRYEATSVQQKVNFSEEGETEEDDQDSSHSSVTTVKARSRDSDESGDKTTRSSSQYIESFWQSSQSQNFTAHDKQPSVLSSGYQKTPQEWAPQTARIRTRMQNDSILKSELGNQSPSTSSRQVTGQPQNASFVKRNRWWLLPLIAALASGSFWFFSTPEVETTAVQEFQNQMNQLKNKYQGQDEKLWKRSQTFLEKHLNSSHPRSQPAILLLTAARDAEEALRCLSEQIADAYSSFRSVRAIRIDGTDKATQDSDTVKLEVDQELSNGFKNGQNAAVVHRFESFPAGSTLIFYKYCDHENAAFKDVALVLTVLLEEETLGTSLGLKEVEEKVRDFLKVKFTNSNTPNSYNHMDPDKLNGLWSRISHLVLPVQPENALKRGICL
Sequence of Follistatin-related protein 3 (Homo sapiens) (O95633 whole entry, looked up): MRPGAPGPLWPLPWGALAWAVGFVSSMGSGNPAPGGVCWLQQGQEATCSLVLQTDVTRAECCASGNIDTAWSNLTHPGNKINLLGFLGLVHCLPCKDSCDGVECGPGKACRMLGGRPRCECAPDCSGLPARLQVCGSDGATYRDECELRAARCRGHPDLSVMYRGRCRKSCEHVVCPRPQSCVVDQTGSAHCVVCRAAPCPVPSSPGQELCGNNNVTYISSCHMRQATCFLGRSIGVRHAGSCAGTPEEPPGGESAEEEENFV
Sequence of Fibroblast growth factor 10 (Homo sapiens) (O15520 whole entry, looked up): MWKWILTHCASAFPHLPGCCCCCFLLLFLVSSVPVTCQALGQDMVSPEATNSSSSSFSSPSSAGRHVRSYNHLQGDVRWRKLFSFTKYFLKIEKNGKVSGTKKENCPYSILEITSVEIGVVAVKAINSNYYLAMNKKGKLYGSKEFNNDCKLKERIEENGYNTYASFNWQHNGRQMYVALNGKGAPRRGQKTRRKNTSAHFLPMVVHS
Sequence of Left-right determination factor 2 (Homo sapiens) (O00292 whole entry, looked up): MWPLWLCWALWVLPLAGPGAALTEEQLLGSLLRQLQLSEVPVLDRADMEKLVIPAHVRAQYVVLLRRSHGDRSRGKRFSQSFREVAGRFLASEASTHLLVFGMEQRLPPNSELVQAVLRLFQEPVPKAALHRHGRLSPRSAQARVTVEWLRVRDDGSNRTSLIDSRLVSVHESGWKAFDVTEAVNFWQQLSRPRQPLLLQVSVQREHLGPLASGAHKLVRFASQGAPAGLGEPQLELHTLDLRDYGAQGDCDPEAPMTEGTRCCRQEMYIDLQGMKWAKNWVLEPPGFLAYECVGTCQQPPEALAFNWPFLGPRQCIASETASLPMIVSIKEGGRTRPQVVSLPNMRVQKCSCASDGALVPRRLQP
Sequence of Alpha-bungarotoxin (Bungarus multicinctus) (P60615 whole entry, looked up): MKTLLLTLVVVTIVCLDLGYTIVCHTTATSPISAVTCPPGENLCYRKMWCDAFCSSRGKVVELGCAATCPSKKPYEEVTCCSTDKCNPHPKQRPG
Sequence of Epidermal growth factor receptor (Homo sapiens) (P00533 whole entry, looked up): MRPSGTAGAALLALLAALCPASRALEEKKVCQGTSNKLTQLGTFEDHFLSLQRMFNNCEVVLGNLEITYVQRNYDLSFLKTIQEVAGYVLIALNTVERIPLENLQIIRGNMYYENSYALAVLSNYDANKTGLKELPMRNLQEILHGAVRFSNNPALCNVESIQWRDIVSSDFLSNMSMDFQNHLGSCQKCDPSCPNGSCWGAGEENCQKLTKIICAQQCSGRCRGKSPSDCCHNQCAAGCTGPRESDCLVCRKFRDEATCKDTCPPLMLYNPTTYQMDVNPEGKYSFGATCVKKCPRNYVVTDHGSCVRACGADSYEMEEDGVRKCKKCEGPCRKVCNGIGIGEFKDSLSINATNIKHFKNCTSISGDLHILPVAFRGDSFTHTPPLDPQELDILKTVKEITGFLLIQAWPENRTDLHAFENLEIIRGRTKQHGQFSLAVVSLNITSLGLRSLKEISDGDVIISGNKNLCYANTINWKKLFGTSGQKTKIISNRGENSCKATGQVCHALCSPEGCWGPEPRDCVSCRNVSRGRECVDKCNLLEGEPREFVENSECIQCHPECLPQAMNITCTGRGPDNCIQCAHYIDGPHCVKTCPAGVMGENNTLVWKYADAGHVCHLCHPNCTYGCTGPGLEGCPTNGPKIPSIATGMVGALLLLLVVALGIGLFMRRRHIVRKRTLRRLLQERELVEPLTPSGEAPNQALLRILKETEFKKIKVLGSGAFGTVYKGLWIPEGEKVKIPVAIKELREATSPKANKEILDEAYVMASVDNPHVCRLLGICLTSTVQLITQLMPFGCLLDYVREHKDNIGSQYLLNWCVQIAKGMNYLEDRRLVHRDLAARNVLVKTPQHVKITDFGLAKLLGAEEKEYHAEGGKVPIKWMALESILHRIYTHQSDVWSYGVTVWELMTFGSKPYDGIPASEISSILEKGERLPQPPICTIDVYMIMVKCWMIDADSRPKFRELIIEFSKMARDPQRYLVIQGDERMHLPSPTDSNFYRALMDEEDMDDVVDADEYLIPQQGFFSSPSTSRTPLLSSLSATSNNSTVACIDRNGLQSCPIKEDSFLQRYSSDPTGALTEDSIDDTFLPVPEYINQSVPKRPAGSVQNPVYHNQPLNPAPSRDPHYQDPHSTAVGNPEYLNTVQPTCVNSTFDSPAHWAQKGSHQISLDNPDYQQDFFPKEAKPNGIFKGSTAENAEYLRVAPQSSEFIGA

Take `COc1ccc(NN2C(C(O)c3ccc(OC)c(OCc4ccccc4)c3)C=CC3C(=O)N(C4CCCCC4)C(=O)C32)cc1` (stereo not given): the composite z-score in [1] was 0.897; in [2] it was 0.686; in assay [3], 0.627; in [5], 0.622; in assay [6], 0.995; in assay [7], 0.216. In addition, the composite z-score was 1 in assay [8]; -0.228 in assay [9]; 1.13 in assay [10]; 1.4 in assay [11]; -0.167 in assay [13]; 1.15 in assay [14]. Further, the composite z-score amounted to 0.63 in [15]; 0.135 in assay [16]; 0.213 in assay [17]; 0.751 in assay [18]; 0.637 in [19]; 1.82 in assay [20]. Further, the results for the z-score in assay [4] and in assay [12] were -0.306 (inactive) and -1.21, respectively.
Consider `O=C(NCc1ccccc1)[C@]1(CCS(=O)(=O)c2ccccc2)N=C(c2ccc(OCCCO)cc2)O[C@@H]1c1ccccc1`, for which the composite z-score in assay [1] is 1.31; in assay [2] it was 0.255; in assay [3] it was 0.264; in [5] it was 1.42; in assay [6] it was 1.32; in assay [7] it was 0.325. For the same compound, the composite z-score in [8] came to 1.41; in assay [9], 0.168; in assay [10], 0.604; in [11], 1.15; in assay [13], 0.554; in assay [14], 1.53. In addition, the composite z-score amounted to 0.206 in assay [15]; 0.0579 in [16]; 0.182 in [17]; 0.0539 in assay [18]; 0.51 in assay [19]; 0.452 in [20]. Further, the figures for the z-score in [4] and in assay [12] were 0.637 (inactive) and -2.05, respectively.
Turning to `O=C(CS)NCCCCCCNC(=O)[C@@H]1C[C@@H]2C(=O)N3CCC[C@H]3C(=O)N2[C@@H]1c1ccc(O)cc1`, the composite z-score is 0.425 in assay [1]; -0.207 in assay [2]; 0.597 in assay [3]; -0.252 in assay [5]; 0.691 in [6]; -0.226 in [7]. In addition, the composite z-score was -0.32 in assay [8]; 0.17 in assay [9]; -0.41 in assay [10]; 1.41 in assay [11]; -0.793 in assay [13]; 0.347 in assay [14]. In addition, the composite z-score in assay [15] is 0.0689; in assay [16] it was 0.0868; in assay [17] it was -0.0146; in assay [18], -0.264; in [19], 1.35; in [20] it was 0.139. The z-score in assay [4] is 0.552 (inactive); in assay [12] it was -0.695.
For `NC(=O)NCC#Cc1ccc2c(c1)[C@]1(C(=O)N2)[C@H](C(=O)N2CCCCCCC2)[C@H]2C(=O)O[C@H](c3ccccc3)[C@H](c3ccccc3)N2[C@@H]1c1ccc(OCCO)cc1`, the composite z-score amounted to 1.2 in assay [1]; 2.11 in assay [2]; 1.36 in [3]; 1.29 in assay [5]; 0.748 in assay [6]; 1.35 in assay [7]. Moreover, the composite z-score in [8] turned out to be 1.63; in [9], 1.75; in [10], 1.53; in [11], 1.18; in [13], 1.04; in [14], 1.99. Also, the composite z-score in assay [15] was 0.897; in assay [16], 0.83; in [17], 2.19; in [18], 2.19; in [19] it was 1.45; in assay [20] it was 2.02. Moreover, the z-score in assay [4] was -0.144 (inactive); in assay [12], -1.03.
As for `COc1ccc(C(=O)Nc2cccc(CN3C(=O)[C@@]4(O[C@@H](CCn5cc(CCO)nn5)[C@H]([Si](C)(C)c5ccc(OC)cc5)[C@H]4C)c4ccccc43)c2)cc1`, the composite z-score is 0.758 in [1]; -0.111 in [2]; 0.124 in assay [3]; 0.997 in assay [5]; 1.17 in assay [6]; 0.558 in [7]. Moreover, the composite z-score turned out to be 1.38 in [8]; 0.851 in [9]; 1.4 in assay [10]; 1.37 in assay [11]; 0.714 in assay [13]; 0.468 in assay [14]. In addition, the composite z-score in assay [15] was 0.308; in [16] it was -0.0403; in assay [17], 0.13; in assay [18], 0.153; in assay [19] it was 0.602; in assay [20] it was 1.6. The z-score was -1.16 (inactive) in assay [4] and -5.15 in assay [12].
